A selection: hits, their analogues and other compounds. The true share with any hit is near 4.1%.
CaV13 ICDI inh = Primary screen for inhibitors of IQ motif and Ca2+-dependent inactivation inhibitor domain binding in CACNA1D, Förster resonance energy transfer in living cells, …; AID 743397; actives 0.098% (n = 340,000); HEK cells, CFP/YFP FRET ICDI-IQ, plate reader, 10 min; percent FRET-ratio fall versus neutral wells; inhibition, % at 12.3 µM;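 active = mean replicate inhibition of at least 30% and at least 1% of replicates passing that level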
IDE act = IDE (human) activation, cell-based | P14735 | HEK cells, FAbeta-B cleavage, fluorescence polarization; 0% vehicle, 100% cell-free pure enzyme wells | activation, % at 5.96 µM | actives 0.073% (n = 340,000);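 active = activation above the mean of all tested compounds plus 3 SD, set per screening campaign, cut at about 17% in these data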
ALR H2O2 inh = inhibitors of human sulfhydryl oxidase ALR. actives 3.8% (n = 290,000). purified ALR, DTT oxidation, H2O2 HRP-luminol luminescence. P55789. inhibition, % (no concentration beside the values). AID 485317;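 active = mean replicate inhibition above about 79%, with every replicate also reaching it, limit read from the data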
Target sequence (P55789 whole entry, looked up): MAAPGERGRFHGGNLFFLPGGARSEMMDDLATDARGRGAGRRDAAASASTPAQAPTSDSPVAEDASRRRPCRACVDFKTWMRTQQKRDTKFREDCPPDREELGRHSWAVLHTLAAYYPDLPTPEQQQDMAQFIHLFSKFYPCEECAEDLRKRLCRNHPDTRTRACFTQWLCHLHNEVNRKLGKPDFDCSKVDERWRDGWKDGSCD
IDE cell inh = cellular human IDE inhibition | HEK cells, FAbetaB cleavage, fluorescence polarization | AID 434962 | P14735 | actives 0.41% (n = 320,000) | inhibition, % at 5.59 µM;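 active = percent inhibition above the average of all tested compounds plus 3 SD, set per screening campaign, cut at about 16% in these data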;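 note: IDE supplied by intact live HEK cells; FP after avidin binding of uncleaved biotin substrate so inhibition keeps polarization high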
M18AAP inhibitor = blocks P. falciparum M18 aspartyl aminopeptidase | recombinant PfM18AAP, H-Glu-NHMec fluorogenic cleavage | inhibition, % at 7.35 µM | actives 1.2% (n = 290,000) | AID 1822;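 active = inhibition above the campaign mean inhibition over all tested compounds plus 3 SD, cut at about 28% in these data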
PolyA inh = blocks polyadenylation in yeast reporter cells; activity score, % at 12 µM; actives 0.02% (n = 300,000); S. cerevisiae SKY197-pL101 polyadenylation reporter, beta-gal luminescence; efflux-impaired pdr1/pdr3 knockout yeast; score 100 = 6 SD above DMSO;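 active = lowest replicate activity score at least 50, where 100 means six control SD above control mean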;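 note: yeast exposed to compound for 9 h at 30 °C; higher score means more reporter readthrough which indicates perturbed polyadenylation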
Large screens that a line does not name were inactive.

COc1ccc(NC(=O)Cc2nnc(SCC(=O)NC3=NCCS3)n2C)cc1	none (no result: ALR H2O2 inh)
Clc1ccc(-c2nc3ccccn3c2CN2CCCCC2)cc1	none (no result: PolyA inh)
O=C(O)C1CCC(=O)N(C2CCCCC2)C1c1ccccc1 (centres undefined)	none
COC1=C(NCc2ccc3c(c2)OCO3)C(=O)C(OC)=C(NCc2ccc3c(c2)OCO3)C1=O	none (no result: ALR H2O2 inh, IDE cell inh, M18AAP inhibitor, PolyA inh)
COc1ccccc1N/N=C(\C#N)C(=N)N1CCOCC1	ALR H2O2 inh 82
OC(CN1CCOCC1)CN(c1ccccc1)c1ccccc1 (centres undefined)	ALR H2O2 inh 99.1 (no result: CaV13 ICDI inh)
O=C(NNc1ccc(Cl)cc1)c1c(F)cccc1Cl	M18AAP inhibitor 31
COC(Cn1c(-c2cccc(S(=O)(=O)N(C)C)c2)n[nH]c1=S)OC	M18AAP inhibitor 30.9
COc1ccc(C(=O)NNC(=S)NC(=O)c2ccc(F)cc2)cc1Br	none (no result: IDE act, M18AAP inhibitor)
CC1CCc2c(sc(/N=C/c3cccnc3)c2C(N)=O)C1 (centres undefined)	none (no result: IDE act)
CC(C(=O)Nc1ccc2c(c1)OCCO2)N(C)Cc1c(F)cccc1Cl (centres undefined)	none
CCN(CCNC(=O)CC1Oc2ccccc2NC1=O)c1ccccc1 (centres undefined)	ALR H2O2 inh 97
CCc1ccc(NC(=O)N(CCN2CCOCC2)Cc2ccc3c(c2)CCCN3CC)cc1	ALR H2O2 inh 98.5
O=[N+]([O-])c1ccc(O)c(/C=N/Nc2nn[nH]n2)c1	ALR H2O2 inh 84
N#C/C(=N\Nc1ccc(Br)cc1)C(=N)N1CCOCC1	ALR H2O2 inh 98
O=C(Nn1c(COc2ccccc2)nc2ccccc2c1=O)C(Cl)(Cl)Cl	ALR H2O2 inh 97.3 (no result: IDE cell inh)
O=C(NCc1cccs1)c1nc2c(nnn2Cc2ccccc2Cl)c(=O)[nH]1	ALR H2O2 inh 95
O=C1CC(Nc2ccc(N3CCOCC3)cc2)C(=O)N1c1ccccc1F (centres undefined)	ALR H2O2 inh 99
O=C(CSCC(=O)OCn1nnc2ccccc2c1=O)Nc1ccc(Cl)cc1	ALR H2O2 inh 98
Cc1cc(C(=O)N/N=C\c2cc(C(C)(C)C)ccc2O)n[nH]1	none (no result: CaV13 ICDI inh)
CCOC(=O)c1[nH]c(C)c(C(=O)N2CCN(c3ccc(F)cc3)CC2)c1C	ALR H2O2 inh 90, PolyA inh inconclusive
Cc1ccc2nc(-c3cccc(S(=O)(=O)N4CCCC4)c3)cn2c1	none
O=c1c2ccccc2sn1-c1cccc(Cl)c1	none (no result: IDE act, ALR H2O2 inh, IDE cell inh, M18AAP inhibitor, PolyA inh)
CCOC(=O)C1CCN(S(=O)(=O)c2ccc(NC(=O)OC)cc2)CC1	none
CCOC(=O)CSC1=NC(=O)/C(=C/c2ccc(OC)cc2)S1	ALR H2O2 inh 99 (no result: CaV13 ICDI inh)
CC(C)CN(c1ccccc1)S(=O)(=O)c1nnc(NC(=O)C(C)C)s1	none
CCN(CC(=O)Nc1c(F)cccc1F)C(=O)c1c(-c2ccccc2Cl)noc1C	none (no result: IDE act, ALR H2O2 inh, IDE cell inh, M18AAP inhibitor, PolyA inh)
CNC(=O)CCc1[nH]c2ccccc2c1Sc1ccccc1	ALR H2O2 inh 98
Cn1c(-c2sccc2OCc2ccccc2)n[nH]c1=S	ALR H2O2 inh 97
COc1ccccc1C(=O)NNc1ncc(C)s1	M18AAP inhibitor 31 (no result: ALR H2O2 inh)
N#C/C(=N\Nc1ccccc1)C(=N)N1CCCCC1	ALR H2O2 inh 99
CC(C)C(=O)Nc1ccc(N2CCCC2)cc1	none (no result: CaV13 ICDI inh)
O=C(NC(Cc1ccccc1)C(=O)O)/C(=C/c1cccc([N+](=O)[O-])c1)NC(=O)c1cccc(Br)c1 (centres undefined)	ALR H2O2 inh 98
COC(=O)CS(=O)(=O)c1cccc2cccnc12	none
COc1ccc(/C=N/N2CCN(c3ccccc3OC)CC2)cc1OC	none
Cc1ccc(N2C(=O)CSC2c2cccs2)cc1 (centres undefined)	ALR H2O2 inh 99
S=c1[nH]nc(-c2ccco2)n1Cc1ccccc1	ALR H2O2 inh 92.0 (no result: PolyA inh)
O=C(CCn1c(=O)oc2cc(Cl)ccc21)Nc1ccc(O)cc1	ALR H2O2 inh 97.6
CC(=O)N1CCN(CC(=O)c2ccc(Br)cc2)CC1	none (no result: ALR H2O2 inh)
COc1cc(-c2nc3ccccc3nc2-c2ccc(O)c(OC)c2)ccc1O	ALR H2O2 inh 98.9
COc1ccc(CNC(=O)C2CSC(c3ccc(OC)cc3)N2C(C)=O)cc1 (centres undefined)	ALR H2O2 inh 85
CCOC(=O)N1CCC(Nc2cccc(SC)c2)CC1	ALR H2O2 inh 97.5 (no result: CaV13 ICDI inh)
COCCn1c(Cc2ccccc2)nnc1SCC(=O)NC1CC1	none
COc1ccc(Nc2nnc(-c3ccc4c(c3)OCO4)o2)cc1	none (no result: IDE act, ALR H2O2 inh, IDE cell inh, M18AAP inhibitor, PolyA inh)
Cc1nc(SCC(=O)NCc2ccco2)c2c3c(sc2n1)CCCC3	ALR H2O2 inh 96.8 (no result: CaV13 ICDI inh)
N#CC1=C(N)S[C@H](C(=O)C23CC4CC(CC(C4)C2)C3)[C@H]1c1ccncc1	none (no result: CaV13 ICDI inh)
O=C(NCc1ccco1)C1CCCN1C(=O)Nc1ccc(Cl)cc1 (centres undefined)	none
c1ccc2c(c1)CC(N1CCCCC1)c1ccccc1N2 (centres undefined)	ALR H2O2 inh 85
Nc1cnc(Nc2ccc(Br)cc2)nc1N	ALR H2O2 inh 96
COCC1CCCCN1C(=O)c1cccc(OC2CCN(S(C)(=O)=O)CC2)c1 (centres undefined)	none
Nc1ccc(CCc2nc3ccccc3o2)cc1	ALR H2O2 inh 91
O=C(CCc1nc2ccccc2c(=O)[nH]1)Nc1ccc(N2CCCCC2)cc1	IDE cell inh 17
OC(COc1ccccc1)CN1CCCCCC1 (centres undefined)	none
CC[n+]1c(C)sc2sc3ccccc3c21	M18AAP inhibitor 60.3 (no result: CaV13 ICDI inh, IDE act)
Cc1csc(NC(=O)Cc2coc3cc(C)c(C(C)C)cc23)n1	ALR H2O2 inh 88.7
CNc1nc(Nc2ccccc2)nc(OCC(F)(F)F)n1	none
Cc1sc(NC(=O)c2ccco2)c(C(=O)c2ccc(Cl)cc2)c1C	ALR H2O2 inh 97.4
CCOC(=O)C1CCCN(C2=NC(=O)/C(=C/c3ccc(OC)cc3OC)S2)C1 (centres undefined)	M18AAP inhibitor 28 (no result: IDE cell inh)

Screening data as filed in PubChem BioAssay.
